The values that follow come from PubChem BioAssay (NCI).

Compounds without any hit were thinned out: in the full panel of roughly 83,000, 20% have a hit.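 How to read the values: 0–100, growth inhibition (40 = 60% inhibited); 0, no net growth; -100 to 0, cell death (-40 = 40% of starting cells died; -100 = all dead).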 Unmarked numbers belong to inactive results. Active and inactive are the calls of the source. Rule for the calls: active = growth percent below 10; inactive = the rest.

Among the test systems are HCT-15 colon; HT29 colon; SNB-75 CNS; SNB-19 CNS; PC-3 prostate; SK-MEL-5 melanoma; UACC-62 melanoma; LOX IMVI melanoma; SK-MEL-28 melanoma; SN12C renal; UO-31 renal; TK-10 renal; ACHN renal; CAKI-1 renal; MOLT-4 leukemia; U251 CNS; SK-MEL-2 melanoma; EKVX NSCLC; CCRF-CEM leukemia; A498 renal.
Holding throughout (assay): NCI-60 one-dose screen, 48 h (100 = growth as untreated, 0 = no growth, -100 = all killed)
Holding throughout (conditions): 10 µM unless noted

For `CC(=O)/C(=C/c1ccc(Cl)cc1)C(=O)c1ccccc1`, the growth with HCT-15 colon is 79.3%; with HT29 colon, 78.9%; in the assay on SNB-75 CNS it was 81.6%; in the assay on SNB-19 CNS, 91.1%; in the assay with PC-3 prostate, 68.5%; in the assay with SK-MEL-5 melanoma, 94.2%. The growth in the assay with UACC-62 melanoma was 82.1%; with LOX IMVI melanoma, -43.9% (active); in the assay on SK-MEL-28 melanoma, 95.5%; in the assay with SN12C renal, 85.4%; in the assay with UO-31 renal it was 65.5%; with TK-10 renal, 101%. The results for the growth with ACHN renal, with CAKI-1 renal and in the assay on MOLT-4 leukemia were 99.4%, 85.2% and 62%, respectively.

For `Nc1nc(Nc2ccccc2SSc2ccccc2Nc2nc(N)nc(-c3cccc(Cl)c3)n2)nc(-c2cccc(Cl)c2)n1`, the growth in the assay with HCT-15 colon was 69.8%; in the assay on HT29 colon it was 104%; with SNB-19 CNS, 96.1%; with U251 CNS, 78.5%; in the assay with PC-3 prostate it was 83.9%; in the assay with SK-MEL-5 melanoma it was 95.5%. The growth in the assay on UACC-62 melanoma is 86.2%; in the assay on LOX IMVI melanoma it was 61.7%; with SK-MEL-28 melanoma it was 102%; in the assay on SK-MEL-2 melanoma, 105%; in the assay with EKVX NSCLC, 90.5%; in the assay with SN12C renal, 62.1%. Further, the growth in the assay on UO-31 renal is 83.9%; in the assay on TK-10 renal it was 154%; in the assay with ACHN renal it was 88.8%; with CAKI-1 renal it was 75.5%; in the assay with CCRF-CEM leukemia it was 68.1%; in the assay with MOLT-4 leukemia, 80.4%.

Turning to `c1ccc(Nc2ccc(Nc3nc(-c4ccccc4)nc4ccccc34)cc2)cc1`, the growth was 37.5% in the assay on HCT-15 colon; 29.7% with HT29 colon; 100% with SNB-19 CNS; 77% in the assay with U251 CNS; 74% in the assay with PC-3 prostate; 90.3% in the assay on SK-MEL-5 melanoma. Besides, the growth in the assay with UACC-62 melanoma was 86.6%; in the assay on LOX IMVI melanoma, 52.4%; with SK-MEL-28 melanoma, 93.7%; in the assay with SK-MEL-2 melanoma, 83.1%; in the assay with EKVX NSCLC, 87.1%; with SN12C renal, 87.9%. Besides, the growth in the assay on UO-31 renal is 63.7%; in the assay with TK-10 renal it was 98.5%; with ACHN renal it was 81.3%; in the assay with CAKI-1 renal, 71.2%; in the assay on CCRF-CEM leukemia, 52.7%; in the assay with MOLT-4 leukemia, 53%.

`COc1ccc2c(=O)c(OC)c(-c3cc(OC)c(OC)c(OC)c3)oc2c1`: the growth with HCT-15 colon was 101%; in the assay with HT29 colon it was 98.2%; with SNB-75 CNS it was 79.5%; in the assay on SNB-19 CNS, 92.5%; with PC-3 prostate it was 67.7%; in the assay on SK-MEL-5 melanoma, 75.4%. The growth in the assay on UACC-62 melanoma was 70.5%; in the assay with LOX IMVI melanoma, 82.7%; in the assay on SK-MEL-28 melanoma, 97.4%; in the assay with EKVX NSCLC it was 109%; in the assay on SN12C renal, 77%; in the assay with UO-31 renal, -82.5% (active). For the same molecule, the growth in the assay on TK-10 renal was 124%; in the assay with ACHN renal it was 92.2%; with A498 renal it was 96.1%; in the assay on CCRF-CEM leukemia it was 93.4%; in the assay with MOLT-4 leukemia, 99.6%.

As to `CCCCNCCCN(CCCC)CCCNCCCC`, the growth with HCT-15 colon is 93.2%; in the assay with HT29 colon, 105%; in the assay on SNB-75 CNS, 110%; with SNB-19 CNS, 98.2%; in the assay with PC-3 prostate, 90.4%; in the assay on SK-MEL-5 melanoma, 97.3%. Further, the growth with LOX IMVI melanoma was 104%; in the assay on SK-MEL-28 melanoma, 99.6%; in the assay with SK-MEL-2 melanoma, 112%; with SN12C renal it was 89%; in the assay with UO-31 renal it was 83.7%; with TK-10 renal, 97.3%. The growth in the assay on ACHN renal is 104%; with CAKI-1 renal, 91.1%; in the assay on A498 renal, 94.6%; in the assay on MOLT-4 leukemia it was 103%.

Consider `N#Cc1c(-c2ccccc2)cc(-c2ccccc2)n(CC(=O)O)c1=O`, for which the growth was 32.6% with HCT-15 colon; 24.2% in the assay with HT29 colon; 58.3% in the assay with SNB-19 CNS; 47.5% with U251 CNS; 70.4% in the assay on PC-3 prostate; 40.6% in the assay on SK-MEL-5 melanoma. Besides, the growth was 28.6% in the assay with UACC-62 melanoma; 52.5% with LOX IMVI melanoma; 60.6% with SK-MEL-28 melanoma; 28% in the assay on SK-MEL-2 melanoma; 81.4% in the assay on EKVX NSCLC; 70% in the assay with SN12C renal. In addition, the growth is 68.9% with UO-31 renal; 84.2% in the assay on TK-10 renal; 76.1% in the assay with ACHN renal; 47.3% in the assay with CAKI-1 renal; 56.3% in the assay with CCRF-CEM leukemia; 63.8% in the assay with MOLT-4 leukemia.

Turning to `COc1ccc(NC(=O)c2ccc(-c3ccccc3)cc2)c(C(N)=O)c1`, the growth with HCT-15 colon was 97.1%; in the assay with HT29 colon, 99.9%; with SNB-75 CNS, 112%; with SNB-19 CNS it was 94.2%; in the assay with PC-3 prostate it was 93.1%; with SK-MEL-5 melanoma, 101%. The growth in the assay with LOX IMVI melanoma is 96.6%; in the assay on SK-MEL-28 melanoma it was 108%; with SK-MEL-2 melanoma, 99.6%; in the assay with SN12C renal, 96.6%; in the assay on UO-31 renal, 79.6%; in the assay on TK-10 renal, 118%. Besides, the growth is 102% in the assay on ACHN renal; 103% in the assay with CAKI-1 renal; 97% in the assay on A498 renal; 90% in the assay on CCRF-CEM leukemia; 84.6% in the assay with MOLT-4 leukemia.

In the case of `CO[C@H]1/C=C/O[C@@]2(C)Oc3c(C)c(O)c4c(O)c(c(/C=N/N5C(C)CN(Cc6ccc(C#N)cc6)CC5C)c(O)c4c3C2=O)NC(=O)/C(C)=C\C=C\[C@H](C)[C@H](O)[C@@H](C)[C@@H](O)[C@@H](C)[C@H](OC(C)=O)[C@@H]1C` (stereo partly specified), the growth is 25% with HCT-15 colon; 26.4% in the assay on HT29 colon; 56.7% in the assay with SNB-75 CNS; 34.9% in the assay with U251 CNS; 13.1% in the assay with PC-3 prostate; 5.17% (active) in the assay on SK-MEL-5 melanoma. In addition, the growth is 3.13% (active) in the assay with UACC-62 melanoma; 52.5% with LOX IMVI melanoma; 46.3% in the assay on SK-MEL-28 melanoma; 61.2% with SK-MEL-2 melanoma; 17.1% with EKVX NSCLC; 39.4% in the assay on SN12C renal. In addition, the growth in the assay with UO-31 renal is 24.6%; in the assay with TK-10 renal, 19.7%; in the assay on ACHN renal, 26.3%; in the assay on CAKI-1 renal it was 39.1%; in the assay on A498 renal, 20.5%; in the assay on CCRF-CEM leukemia it was 12.1%. Further, the growth in the assay with MOLT-4 leukemia is -2.17% (active).

On to `CCOC(=O)N1CCC(N=C2CSc3nnc(-c4cc(C(F)(F)F)cc(C(F)(F)F)c4)n3N2)CC1`, for which the growth was 25.2% in the assay on HCT-15 colon; -3.65% (active) in the assay on HT29 colon; 58.2% in the assay with SNB-19 CNS; 22.6% in the assay with U251 CNS; 2.55% (active) in the assay with PC-3 prostate; -67.5% (active) in the assay with SK-MEL-5 melanoma. Also, the growth in the assay on UACC-62 melanoma was 32.6%; in the assay on LOX IMVI melanoma, 16.5%; in the assay on SK-MEL-28 melanoma, 44.5%; in the assay on SK-MEL-2 melanoma it was -22.5% (active); in the assay with EKVX NSCLC, 31.2%; with SN12C renal it was 28.5%. Also, the growth in the assay with UO-31 renal was 34.2%; in the assay on TK-10 renal it was 14.9%; in the assay on ACHN renal it was 30.5%; with CAKI-1 renal it was 55.2%; in the assay on CCRF-CEM leukemia it was 6.9% (active); in the assay on MOLT-4 leukemia, -2.78% (active).
